# Compounds with a hit are over-represented: about 4.7% of the library has one in this group of screens.
# TRHR enhancer: allosterically enhances the human TRH receptor | P34981 | TRHR cells, fluo-8 calcium fluorescence, EC20 TRH enhancement | enhancement, % at 2 µM | hit rate 0.66% among 360,000; in the data active = enhancement above about 30%; also: 0% is about no effect
# Target sequence (P34981 whole entry, looked up): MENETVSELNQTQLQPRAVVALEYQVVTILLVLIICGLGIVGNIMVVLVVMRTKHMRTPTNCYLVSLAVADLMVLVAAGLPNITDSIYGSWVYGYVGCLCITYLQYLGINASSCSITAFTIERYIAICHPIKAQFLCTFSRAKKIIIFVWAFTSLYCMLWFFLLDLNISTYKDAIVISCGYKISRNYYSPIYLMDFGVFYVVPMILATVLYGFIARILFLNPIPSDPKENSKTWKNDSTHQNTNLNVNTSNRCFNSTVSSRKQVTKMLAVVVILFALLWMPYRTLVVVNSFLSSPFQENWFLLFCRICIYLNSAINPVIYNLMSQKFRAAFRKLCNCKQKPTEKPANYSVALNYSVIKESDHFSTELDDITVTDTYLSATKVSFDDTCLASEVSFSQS
#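 Enhancer read-out: after compound pinning and an initial kinetic agonist-mode read, an EC20 of TRH (10 nM final) was injected and fluo-8 calcium signal (Ex 480/Em 530) followed at 1 s/cycle for 100 cycles in TRHR-expressing cells.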
# D1 antag: human D1 dopamine receptor antagonism; AID 504652; HEK293 TREx D1 cells, calcium flux, dopamine EC80; stronger effect = lower value; P21728; activity change, negative = inhibition, % at 10 µM; hit rate 3.2% among 360,000; in the data active = activity change below about -30%; also: % is scaled to controls: 0 for no effect and ±100 for the full control effect
#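 After overnight tetracycline induction at 30 C, force-coupled D1 HEK293 cells took up a no-wash calcium dye at room temperature. Compounds were added and monitored 180 s, and the response to EC80 dopamine was then recorded.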
# D1 potentiator: human D1 dopamine receptor positive modulation; AID 504651; hit rate 0.036% among 360,000; potentiation, % at 10 µM; HEK293 TREx D1 cells, calcium flux, dopamine EC20 potentiation; P21728; in the data active = potentiation above about 30%; also: 0% is about no effect
# D1 ag: agonists of human D1 dopamine receptor; HEK293 T-REx D1 cells, calcium flux, agonist mode; hit rate 1% among 360,000; P21728; activation, % at 2 µM; also: 0% is about no effect
#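 Tetracycline-induced HEK293 TREx D1 cells, force-coupled to calcium signalling, were dye-loaded with a no-wash calcium kit. Compound was pin-added after a 10 s baseline. Fluorescence was read kinetically at 1 cycle/s for 180 s, with calcium rises flagged as agonism.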
# TRHR ag: agonists of human TRH receptor; P34981; TRHR cells, calcium flux fluo-8, FDSS agonist mode; activation, % at 2 µM; hit rate 0.18% among 360,000; AID 493084; also: 0% is about no effect
#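 TRHR-expressing cells, plated overnight in medium with 10% serum, were loaded with fluo-8 calcium dye at room temperature. After a 10 s baseline, library compound was pin-added and calcium release was recorded kinetically (ex 480/em 530) as agonist response.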
# * hit, by the source's call; . = not tested or not shown. Rule as the data show it, unless noted: active = activation above about 30%; inactive = the rest.
SMILES,TRHR enhancer,D1 antag,D1 potentiator,D1 ag,TRHR ag
O=c1c2ccccc2nc(CSc2nnnn2-c2ccccc2)n1-c1ccccc1Cl,-1,-35*,-1,3,0
CCC(=O)N1CCc2cc(CNC(=O)Nc3cc(C)ccc3C)ccc21,1,-3,-1,1,0
COCCCn1c(=O)c2sccc2n(Cc2cccc(F)c2)c1=O,-11,-36*,-3,3,-1
Cc1[nH]n(-c2ccccc2)c(=O)c1N=Nc1ccccc1O,-3,-17,-4,32*,11
COc1ccc(C)cc1NC(=O)C(=O)NCC(c1cccnc1)N1CCc2ccccc21 (configuration not stated),-4,6,-2,1,0
Cc1cccc(NC(=S)NC(=O)Cc2ccccc2)c1C,-5,6,-3,65*,11
CCOC(=O)c1cc(-c2ccccc2)n(CC(=O)Nc2ccccc2OCC)c1C,5,9,0,1,0
CC(=O)c1ccc(NC(=O)Nc2ccc(Br)cc2C)cc1,3,-35*,-11,21,0
CCc1ccc(CNc2ccc3c(c2)ncn3C)cc1,31*,-10,2,2,0
N#Cc1ccc(NC(=O)Nc2cccc(C#N)c2)cc1,4,-63*,-13,32*,3
CC1CCN(CCCNS(=O)(=O)c2cc(Br)cc3c2N(C(=O)C2CC2)CC3)CC1,33*,-12,-8,1,-1
CCCNS(=O)(=O)c1ccc(Oc2ncc(C(F)(F)F)cc2Cl)cc1,-1,-6,-9,46*,5
O=C(Nc1ccc2c(c1)OCO2)C1CC(=O)N(CCc2ccccc2)C1 (configuration not stated),3,-38*,-6,-2,0
C=CCOC(=O)/C(=C/c1ccco1)NC(=O)/C=C/c1ccccc1,3,-8,-4,4,-1
CC(C)c1nnc(SCC(=O)NC(C)(C)C)n1C,-1,-3,2,2,1
COc1ccc2oc(C(=O)NCc3ccccc3CN3CCCC3)c(C)c2c1,5,-57*,.,6,1
Cn1ncc(Cl)c1C(=O)Nc1ccc2c(c1)CCC2,3,-5,3,2,0
COc1cccc(NC(=O)C2CCCN(S(=O)(=O)c3ccc4[nH]c(=O)ccc4c3)C2)c1 (configuration not stated),-1,21,-2,0,0
COc1ccc(Cl)cc1NC(=O)CN1C(=O)CSc2ccc(S(=O)(=O)N3CCCC3)cc21,9,-5,-4,15,-2
COc1cccc(-c2nc3c(c(SCc4ccccc4Cl)n2)Cc2c(CO)cnc(C)c2O3)c1,2,9,-6,0,0
CC(=O)Nc1ccc(S(=O)(=O)N2CCN=C2SCc2ccc(C)cc2)cc1,16,-41*,-3,23,1
O=C(CSCc1ccc(Cl)cc1)Nc1ccccc1O,3,-8,0,5,0
COc1cc(NC(=O)c2nn(C)c3c2COc2ccccc2-3)cc(OC)c1OC,1,6,2,1,0
Cc1ccc(-n2cccc2/C=C2/C(=N)N3C(=NC2=O)SN=C3S(C)(=O)=O)cc1Cl,-9,15,-10,1,2
O=C(Oc1ccc(-c2ccccc2)cc1)N1CCOCC1,1,-32*,-4,8,0
SMILES,TRHR enhancer,D1 antag,D1 potentiator,D1 ag,TRHR ag
N#Cc1nc(COc2ccccc2Cl)oc1N1CCCC1,-10,-31*,-3,2,-1
CCOC(=O)c1cnc2ccc(Cl)cc2c1Nc1ccc(S(=O)(=O)Nc2ncccn2)cc1,6,7,-5,0,0
CCCNS(=O)(=O)c1ccc(NC(=O)Cc2cccs2)cc1,2,-33*,-8,3,0
COc1ccc(/C=C/C(=O)OCC(=O)Nc2cccc(C(C)=O)c2)cc1,37*,2,11,5,0
CCOc1ccccc1-n1nnc(-c2nc(-c3ccccc3C)no2)c1C,-9,1,2,2,0
CCOC(=O)C1CCN(c2nc3c(S(=O)(=O)c4ccc(C)c(C)c4)nnn3c3ccc(Cl)cc23)CC1,-3,-5,-8,2,0
COc1ccccc1C(=O)NCCC(=O)NCc1ccccn1,-2,12,.,4,0
Cc1ccc(-n2ccnc(NCc3ccccc3)c2=O)cc1C,9,-35*,-2,1,0
O=C(Nc1ccccc1C(F)(F)F)N1CCC(CN2CCc3ccccc3C2)CC1,1,-6,6,30*,0
CCN(CC)CCOC(=O)c1ccc(NC(=O)CCCN2C(=O)/C(=C/c3cccs3)SC2=S)cc1,0,-77*,-22,10,2
COC(=O)c1sc(-c2ccccc2)cc1NC(=O)Nc1ccc(F)cc1,-3,6,-4,3,1
CCn1c(CCNC(=O)c2ccc(OC)cc2)nnc1SCc1ccc(Cl)c(Cl)c1,-8,-21,-8,10,0
Cc1ccc(NC(=O)COC(=O)Cc2ccsc2)c(C)c1,17,-34*,-3,0,-2
CC(=O)Nc1ccc(NC(=O)COc2ccc(Br)cc2C)cc1,2,-18,6,6,0
N=c1sccn1CC(=O)Nc1ccc(SC(F)F)cc1,-1,-9,-5,46*,4
NC(=O)COC(=O)c1cccc(S(=O)(=O)N2CCN(c3ccccc3)CC2)c1,2,-13,-1,6,0
CCOC(=O)CNC(=O)COc1ccc(Cl)cc1Br,-1,5,2,0,-1
CCCNC(=O)c1c(NC(=O)c2ccc(C)cc2)sc2c1CCCCC2,-3,4,0,3,0
CCOc1ccc(NC(=O)CN2C(=O)C3(SCC(=O)N3c3ccc(F)cc3)c3ccccc32)cc1 (configuration not stated),-17,-5,-2,2,0
CCOc1ccc(-c2csc(NC(=O)C3CCCO3)n2)cc1 (configuration not stated),-5,-54*,-2,2,0
O=C(c1ccccc1Cl)N1CCc2ccccc2C1,-3,-4,0,0,0
Cc1cccc(CNC(=O)CCCn2c(=O)c3cccn3c3ccc(F)cc32)c1,-3,-3,-4,6,-1
COc1ccc(-c2noc(CCC(=O)NCCCN3CCN(c4ccc(F)cc4)CC3)n2)cc1,-4,-73*,-16,35*,0
Cc1ccccc1-c1nn2c(=O)cc(CN3CCN(S(=O)(=O)c4ccc(Cl)cc4)CC3)nc2s1,-1,-30*,-6,-1,0
CCOCCn1c(=NC(=O)c2ccc3c(c2)OCCO3)sc2cc(OCC)ccc21,-2,-31*,-4,0,0
COc1ccc(OC)c2c1C(=O)c1ccccc1C2=O,-4,-1,0,31*,35*
O=C(NC1CC1)C1=C[C@@H](c2coc3ccccc3c2=O)C[C@@H](OCc2ccc(CO)cc2)O1,0,4,5,34*,0
